Screening data: PubChem, National Center for Advancing Translational Sciences (NCATS)
Abeta rescue – restores growth of yeast expressing A-beta42 peptide. yeast expressing A-beta42, growth rescue, OD600, 48 h; response scale: 0% DMSO, 100% iron-clioquinol control. Potency, µM (highest dose often 46.1 µM), most hits filed as activators. 0.063% of 410,000 active. AID 1347071; also: nearly all actives have a fitted effect of over 55% in size
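Yeast A-beta toxicity model in growth medium with pinned compounds, 48 h at 30 C; growth read as absorbance at 600 nm. Normalized to FeCl3/clioquinol equimolar mix (positive) and DMSO (negative).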
aSyn yeast inh – alpha-synuclein toxicity inhibition in yeast; AID 652106; 0.14% of 370,000 active; Potency, µM (doses to about 46.1 µM), inactives show at the top dose growth rescue (activation), hits mostly activators; Yeast expressing alpha-synuclein, growth rescue, BacTiter-Glo, 24 h; also: % of control where 0% means no effect; nearly all actives have a fitted effect of over 65% in size
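Rescue of yeast growth: cells expressing toxic alpha-synuclein, induced in galactose at OD600 0.02, incubated with compound 24 h at 30 C. ATP luminescence quantified growth; inhibitors of toxicity appear as activators.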
GRP78 ERSR act – induces the endoplasmic reticulum stress response in human glioma cells; AID 602332; U87-MG GRP78 promoter luciferase reporter, 16 h; 0.02% of 420,000 active; Potency, µM, inactives show top-dose activation, actives largely listed as activators; also: series mostly up to about 76 µM; % of control where 0% means no effect; nearly all actives have a fitted effect of over 35% in size
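Stably transfected U87-MG glioma cells carrying a GRP78-based luciferase sensor; 16 h compound incubation. Luminescence end-point read 10 min after Bright-Glo addition at room temperature.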
FUS suppressor – rescues growth of FUS-expressing yeast; S. cerevisiae FUS-expressing, growth rescue, OD600, 24 h; Potency, µM (doses to about 76.6 µM), usual class: activators; 0.24% of 390,000 active;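 also: plate controls were DMSO vehicle for no effect and reference control for full effect; nearly all actives have a fitted effect of over 55% in size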
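Yeast FUS proteinopathy model; galactose-induced FUS (2%), starting OD 0.005. Cpds in dilution series, 24hr, 30C, 99% humidity. Abs 600 nm growth. Pos ctrl CP55940 (top 92uM final); neg ctrl DMSO.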
MBNL1-CUG inh – blocks human MBNL1 binding to CUG repeat RNA; TR-FRET MBNL1-His/biotin-(CUG)12 binding, 665/545 ratio; Potency, µM (titrated, usually from 57.5 µM), for the others: top-dose activity change, negative = inhibition, most hits filed as inhibitors; 0.036% of 280,000 active; AID 2675; active = well fitted inhibition curve with a large enough effect in the signal ratio, with a control signal flat, not every such curve was filed as active; inconclusive = small, poorly fitted or top-dose-only effect, or effect the other way, or a change in a side signal; inactive = no such curve, though single readings can be large or run the other way; the % refers to the signal ratio; also: % is scaled to controls: 0 for no effect and ±100 for the full control effect
Target sequence (Q9NR56 whole entry, looked up): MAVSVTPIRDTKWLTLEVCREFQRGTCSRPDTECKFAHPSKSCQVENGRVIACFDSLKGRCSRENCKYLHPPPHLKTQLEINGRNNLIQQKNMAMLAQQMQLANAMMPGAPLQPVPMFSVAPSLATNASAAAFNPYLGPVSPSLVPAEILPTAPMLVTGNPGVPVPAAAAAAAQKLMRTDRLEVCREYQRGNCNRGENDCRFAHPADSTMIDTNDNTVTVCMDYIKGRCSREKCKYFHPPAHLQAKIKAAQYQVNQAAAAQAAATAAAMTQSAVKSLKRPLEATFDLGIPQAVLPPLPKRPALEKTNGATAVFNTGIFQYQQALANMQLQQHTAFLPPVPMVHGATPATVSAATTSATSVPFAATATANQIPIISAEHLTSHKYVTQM
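His-tagged MBNL1 binding to biotinylated (CUG)12 RNA was measured by TR-FRET using terbium anti-His antibody (0.055 ng/ul final) and streptavidin-XL665 (5 nM final). Compounds were titrated 92 nM to 58 uM; 60 min at room temperature.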
TDP-43 yeast inh – rescues yeast growth from TDP-43 toxicity. AID 652104. Potency, µM (titrated, usually from 46.1 µM), inactives show at the highest dose growth rescue (activation), most hits filed as activators. 1.8% of 410,000 active. TDP-43 expressing yeast growth rescue, BacTiter-Glo, 24 h; also: % of control where 0% means no effect; nearly all actives have a fitted effect of over 50% in size
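Luminescence from BacTiter-Glo reports growth of TDP-43-expressing yeast after 24 hr at 30 deg C with compound. Cells were raffinose-pregrown to mid-log, then seeded in galactose medium at OD600=0.02.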
* hit, by the source's call; i = inactive; ? = inconclusive; · = not tested or not shown. An excerpt weighted towards active compounds, which were near 2% of everything screened. Unless noted, calls follow the shape of the dose curve; as a rule, active = well fitted curve in the direction sought with a large enough effect; inconclusive = small, poorly fitted or top-dose-only effect, or another doubt; inactive = no such curve, though single readings can be large; an effect the other way counts as inactive or inconclusive. Potency is read from the fitted curve at half-maximal effect.

SMILES	Abeta rescue	aSyn yeast inh	GRP78 ERSR act	FUS suppressor	MBNL1-CUG inh	TDP-43 yeast inh
O=C1CCCN1CCCNS(=O)(=O)c1ccccc1	i	?	3%	i	-8%	1.1µM*
Cc1ccc(C2=NNC(=O)C(c3ccc(Cl)cc3)C2)cc1 (configuration not stated)	i	15%	-3%	i	-6%	22µM*
Cc1ccc(-c2cc(-c3ccc(F)cc3)nc(N)c2C#N)o1	i	7%	-11%	i	23%	6%
O=C(NCCc1csc(-c2ccccc2)n1)c1c(F)cccc1F	i	-9%	2%	i	7%	20µM*
CCCOc1ccc(NC(=O)CC2C(=O)OCC3CCCCN32)cc1 (configuration not stated)	i	3%	-5%	i	·	35µM*
Cc1nc(CC(=O)NCC2Cc3cc(F)cc(-c4ccc(F)c(C)c4)c3O2)cs1 (configuration not stated)	·	·	-3%	·	·	·
Cc1ccc(NC(=O)COc2ccc(Cl)cc2Cl)cc1S(=O)(=O)N1CCOCC1	i	8%	-3%	i	·	14µM*
O=C(c1ccco1)N1CCN(C(=O)c2ccc(-c3ccc(Cl)cc3)o2)CC1	i	-1%	1%	i	·	22µM*
CC(=O)N(Cc1ccco1)Cc1cc2cccc(C)c2n2nnnc12	·	·	·	·	-4%	·
O=C(NCc1ccc(C(F)(F)F)cc1)c1cccc2c(-c3cccnc3)coc12	i	12%	-3%	i	·	13µM*
COc1cc(-c2ccc(C)cc2)cc2c1OCCN(C(=O)CCn1ccc(C)n1)C2	·	·	-3%	·	·	·
CC(O)(c1cccc(F)c1)c1nc(-c2cccc(F)c2)cs1 (configuration not stated)	i	-9%	-1%	i	·	-75%
COc1ccc([N+](=O)[O-])cc1NC(=O)CSCc1ccccc1	i	8%	-1%	i	?	13µM*
Cn1c(-c2nonc2N)nc2ccccc21	i	15%	0%	i	4%	?
O=C(COCc1ccccc1)N1CC[C@H]2[C@H](CCCN2Cc2ccc(F)cc2)C1	·	·	·	i	·	·
COc1ccc(C(=O)CCC(=O)Nc2cc(C)ccc2C)cc1	i	·	1%	i	·	11µM*
Cc1ccc(Cn2c(C)c(C(=O)NCc3ccc4c(c3)OCO4)sc2=O)cc1	?	-2%	-2%	i	·	25µM*
Cc1ccc(NC(=O)[C@@H]2CC(=O)O[C@@H]2c2ccccc2)c(C)c1	·	·	·	i	·	·
Fc1ccc(Nc2ncnc3sc4c(c23)CCC4)cc1	i	32µM*	-1%	i	-2%	18µM*
FC(F)(F)c1cnc(-c2cc3c(c(OCC4CCCO4)c2)OCCN(Cc2cccn2-c2nccs2)C3)c(Cl)c1 (configuration not stated)	·	·	2%	·	·	·
N#Cc1c(-c2ccc(Cl)cc2)nc2n(c1=O)CCCS2	i	2%	0%	i	?	11µM*
CSc1nc(C(=O)N2CCOc3ccc(CN4CCN(Cc5ccccn5)CC4)cc3C2)cs1	·	·	-3%	·	·	·
COc1ccc(/C=C(/C(=O)c2cccs2)N2C=CC=CC2=C(C#N)C#N)cc1	i	18µM*	-7%	i	?	?
N#CCC[C@H]1CC[C@]2(CCCN(Cc3ccc(Br)cc3)C2)O1	·	·	·	i	·	·
Cc1sc2nc(-c3ccncc3)[nH]c(=O)c2c1-c1ccccc1	·	·	·	·	-7%	·
SMILES	Abeta rescue	aSyn yeast inh	GRP78 ERSR act	FUS suppressor	MBNL1-CUG inh	TDP-43 yeast inh
O=C(Nc1nncs1)C1COc2ccccc2O1 (configuration not stated)	i	-2%	1%	i	3%	-13%
COCC(=O)Nc1cc(C(=O)NC2C3CC4CC2CC(O)(C4)C3)cc2nc(-c3ccccc3)n(C)c12 (configuration not stated)	·	·	0%	·	·	·
Cc1ccc(F)cc1C(=O)N1CCCC(c2cc(C(=O)Nc3ccccc3)no2)C1 (configuration not stated)	i	?	0%	i	·	35µM*
COc1ccc2c(c1)CCc1cnc(-n3ncc(C(=O)NCc4cc(C)no4)c3C3CC3)nc1-2	·	·	4%	·	·	·
Nc1cccc2c1C(=O)N(Cc1cccc(Cl)c1)C2=O	i	?	-6%	i	9%	20µM*
Cc1cccc(N(C)C(=O)CN(C)S(=O)(=O)c2ccc3[nH]c4c(c3c2)CCCC4)c1	i	·	-5%	32µM*	·	27%
CC1(c2nnc(-c3ccc(F)cc3)o2)CC(c2c(Cl)cccc2Cl)=NO1 (configuration not stated)	i	-11%	-3%	i	1%	35µM*
CCn1c2ccccc2c(=O)c2ccccc21	i	9%	-2%	i	-6%	13µM*
Cc1cccc(NCN2C(=O)C3C4C=CC(C4)C3C2=O)c1 (configuration not stated)	i	0%	3%	i	0%	11µM*
C[N+]1(CC(=O)c2ccc(I)cc2)CCCc2ccccc21 (configuration not stated)	·	·	-4%	·	·	·
COC(=O)[C@]1(Cc2ccccc2)N[C@H](c2ccc(-c3cccc(Cl)c3)cc2)[C@@H]2C(=O)N(C)C(=O)[C@@H]21	i	27%	-2%	14µM*	·	8%
CCN1C(=O)CC(CC(=O)N2CCCCC2c2nccs2)(c2ccccc2C)C1=O (configuration not stated)	·	·	-2%	·	·	·
CNc1nc(N)c([N+](=O)[O-])c(Nc2cccc(OC)c2)n1	·	·	·	i	·	·
N#CC(C(=O)c1ccccc1Cl)=C1SCCCS1	i	10%	3%	i	?	35µM*
CCSc1nnc(NC(=O)C2Cc3ccccc3CN2S(=O)(=O)CC)s1 (configuration not stated)	i	3%	1%	3.5µM*	·	3%
Cc1cc(C)c(S(=O)(=O)NCCc2cc3c(C)ccc(C)c3[nH]c2=O)c(C)c1	i	·	-4%	i	·	11%
O=C(Nc1ccc(Oc2ccccc2)cc1)C1CC1	i	-29%	-2%	i	0%	5.6µM*
Cc1ccc2nccc(/C=C/c3ccc(N(C)C)cc3)c2c1	·	·	-4%	·	·	·
CCCC(=O)N1N=C(c2ccccc2)CC1c1cn(C)c2ccccc12 (configuration not stated)	i	7%	2%	·	-8%	?
O=C(NCCc1csc(-c2ccccc2)n1)c1c(F)cccc1Cl	i	0%	4%	i	8%	13µM*
CC(C)(C)c1ccc(OCCC(=O)OCC(=O)NC2CCCCC2)cc1	i	7%	-2%	i	·	35µM*
